AmpC no deterg: qHTS Inhibitors of AmpC Beta-Lactamase (assay without detergent); actives 0.52% (n = 330,000); AmpC nitrocefin hydrolysis, absorbance 480 nm, 0.0001% Triton; AID 485341, 2010; Potency, µM (titrated, usually from 57.1 µM), for inactives: at the highest dose activity change, negative = inhibition, hits mostly inhibitors;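 further: plate controls were no compound for no effect and no enzyme for full effect; nearly all actives have a fitted effect of over 20% in size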
Target sequence (P00811 whole entry, looked up): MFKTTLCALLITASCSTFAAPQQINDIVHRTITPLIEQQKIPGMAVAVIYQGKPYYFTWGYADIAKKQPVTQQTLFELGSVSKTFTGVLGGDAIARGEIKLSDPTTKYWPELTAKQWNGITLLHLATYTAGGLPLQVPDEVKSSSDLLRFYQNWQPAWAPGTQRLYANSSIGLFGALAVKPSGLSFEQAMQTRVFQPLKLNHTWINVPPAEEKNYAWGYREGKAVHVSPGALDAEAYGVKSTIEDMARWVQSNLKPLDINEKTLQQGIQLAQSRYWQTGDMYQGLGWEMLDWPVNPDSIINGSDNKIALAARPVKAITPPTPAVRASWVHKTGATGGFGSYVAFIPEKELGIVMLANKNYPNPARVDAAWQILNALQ
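20 mM phosphate pH 7.0 + 0.01% (detergent screen) or 0.0001% Triton X-100; 5.3 nM AmpC reagent; cpd preinc 15 min RT; nitrocefin (800 uM stock) to start; A480 q20 s × 4 min; Activity was normalised to no-enzyme and no-compound control wells.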
Pf growth 96h: Primary qHTS for delayed death inhibitors of the malarial parasite plastid, 96 hour incubation | actives 6.9% (n = 320,000) | AID 504834, 2011 | P. falciparum luciferase reporter growth, 96 h | Potency, µM (titrated, usually from 28.7 µM), without a hit: top-dose activity change, negative = inhibition, usual class: inhibitors
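P. falciparum expressing integrated firefly luciferase grown in erythrocytes (2% hematocrit, 0.05% parasitemia final) with compounds for 96 hours at 37 C, 5% CO2. Growth inhibition read as loss of luminescence after adding luciferase detection reagent.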
AmpC inh detg: qHTS Inhibitors of AmpC Beta-Lactamase (assay with detergent); Potency, µM (titrated, usually from 114 µM), inactives show top-dose activity change, negative = inhibition, actives largely listed as inhibitors; actives 0.041% (n = 370,000); AmpC hydrolysis of nitrocefin, absorbance 480 nm, 0.01% Triton; AID 485294, 2010; P00811;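 further: 0% = no-compound wells and -100% = no-enzyme wells; nearly all actives have a fitted effect of over 25% in size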
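AmpC (5.3 nM in the dispensed reagent) in 20 mM phosphate pH 7.0 with 0.01% (detergent screen) or 0.0001% Triton X-100 was preincubated with compounds for 15 min at room temperature. Nitrocefin was then added from an 800 uM solution, and hydrolysis was followed at 480 nm.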
Pf growth 48h: Primary qHTS for delayed death inhibitors of the malarial parasite plastid, 48 hour incubation | P. falciparum luciferase growth in erythrocytes, 48 h | Potency, µM (titrated, usually from 28.7 µM), for the others: at the top dose activity change, negative = inhibition, hits mostly inhibitors | actives 5.9% (n = 310,000) | AID 504832, 2011
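First compound was added to culture medium, then infected red cells at 0.1% parasitemia and 2% hematocrit (final). After incubation at 37 C under 5% CO2, luciferase detection reagent was dispensed and light output recorded.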
HCV inh: qHTS Assay for Inhibitors of Hepatitis C Virus (HCV). Huh7.5.1 HCVcc-Cre infection, luciferase reporter, 44 h. Potency, µM (series often up to 41.8 µM), for inactives: top-dose activity change, negative = inhibition, usual class: inhibitors. actives 3.4% (n = 340,000). AID 651820, 2012
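Whole-lifecycle infectious HCVcc-Cre system; cells 1,000/well, compound then virus (~0.5 moi) added 4 h after plating, 44 h culture. Luciferase read 15 sec following 15 min substrate incubation, room temp.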
AMA1-RON2 inh: qHTS for Inhibitors of AMA1-RON; Towards Development of Antimalarial Drug Lead: Primary Screen; Plasmodium falciparum AMA1 (3D7) - RON2 peptide interaction; Potency, µM (series often up to 58.2 µM), for inactives: at the top dose activity change, negative = inhibition, most hits filed as inhibitors; AlphaScreen AMA1-biotinylated RON2 peptide binding; AID 720542, 2013; actives 0.2% (n = 360,000);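 further: 0% = vehicle wells and -100% = peptide control; nearly all actives have a fitted effect of over 45% in size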
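AMA1 (3D7) with his tag at 25 nM final met compounds first, then biotinylated RON2 peptide at 25 nM; detection used donor plus acceptor beads, 10 µg/mL apiece, read by AlphaScreen after 30 min at room temperature.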
Numbers without * were called inactive; i = inactive; ? = inconclusive; . = not tested or not shown; ! = not active in a repeat; [ ] = dose if it differs, or a comment. Sampled rows, rich in hits. Any-hit rate of the full collection: about 11%. The call rests on the fitted dose curve; in most records, active means well fitted curve in the direction sought with a large enough effect; inconclusive means small, poorly fitted or top-dose-only effect, or another doubt; inactive means no such curve, though single readings can be large; an effect the other way counts as inactive or inconclusive. Unless noted, on the % scale 0 is the no-effect control and ±100 the full control effect; potency means the concentration at half of the fitted maximal effect.

SMILES	AmpC no deterg	Pf growth 96h	AmpC inh detg	Pf growth 48h	HCV inh	AMA1-RON2 inh
COc1ccc(N2CCN(C(=O)c3ccc(C)c(NC(=O)c4nsc5ccccc45)c3)CC2)cc1	.	.	-1%	.	.	.
CC(C)NC(=O)NC(=O)COC(=O)c1cc(S(=O)(=O)N2CCCCC2)ccc1N1CCOCC1	106%	?	-4%	8.3µM*	-9%	19%
CCc1ccc(NC(=O)COc2ccc(/C=C(/C#N)c3nc4ccccc4[nH]3)cc2OC)cc1	-29%	?	2%	2.6µM*	?	5%
COc1cccc(N2CCN(C(=O)Cn3ncc4c3-c3ccccc3OC4)CC2)c1	.	.	-3%	.	.	.
CCN(CC)S(=O)(=O)c1ccc(N2CCOCC2)c(NCC(=O)Nc2ccc(F)cc2)c1	-6%	-16%	-10%	?	-19%	-5%
Cc1cc2[nH]c(=O)c(=O)[nH]c2cc1S(=O)(=O)N1CCN(c2cccc(C(F)(F)F)c2)CC1	3.2µM*	?	-9%	?	-8%	5%
Cc1ccc(CNC(=O)C2CCN(S(=O)(=O)c3cn(C)cn3)CC2)cc1	.	.	-8%	.	.	.
COc1ccc(-c2nc(CNS(=O)(=O)c3cccc(F)c3)cs2)cc1	.	.	5%	.	.	.
O=c1nc2sc3ccccc3n2c(=O)n1-c1cccc(Cl)c1	-19%	.	2%	92%	11µM*	-3%
Cc1ccc(N2CCN(C(=O)c3cc(C(=O)c4ccccc4C)c[nH]3)CC2)c(C)c1	-25%	?	10%	?	11µM*	0%
CCOc1ccccc1-n1c(N)c(C(=O)OC)c2nc3ccccc3nc21	.	.	6%	.	.	.
CCOC(=O)c1c(NC(=O)Cc2cccs2)sc(C(=O)NC2CCCC2)c1C	-21%	?	-12%	18%	-9%	9%
COC(=O)C1=C(C)N(Cc2ccccc2)C(=NCC2CC2)N[C@H]1c1ccccc1	14%	24%	?	9.3µM*!	0%	7%
CCCc1cc(=O)oc2cc(C)cc(OC(C)C(=O)NCc3cccnc3)c12 (configuration not stated)	70%	4.7µM*	-11%	8.3µM*	-26%	-2%
COc1ccc(N2CCN(c3nc(-c4cccs4)nc4ccccc34)CC2)cc1	-11%	?	0%	?	11µM*	?
CC1CCN(CCCNC(=O)c2cn(C)c3ccc(S(=O)(=O)N(C)C4CCCCC4)cc3c2=O)CC1	.	.	2%	.	.	.
C=C(C)COc1ccc2c(C)c(CCC(=O)NC3CC3)c(=O)oc2c1	24%	10µM*	-1%	10µM*	?	-13%
CCOc1ccc(NC(=O)C(CC(=O)O)Cc2ccc(Br)cc2)cc1 (configuration not stated)	-25%	9.3µM*	1%	3%	5%	7%
Cc1nn(-c2ccccc2)c(C)c1Cc1ccc(O)cc1	-18%	47%	0%	43%	?	-2%
Cc1cc(Nc2ccc(C)c(C)c2)n2cnnc2n1	.	.	3%	.	.	.
O=C(CSc1nc2ccsc2c(=O)n1-c1ccc(Br)cc1)NCc1ccccc1	.	.	4%	.	.	.
COc1ccc(COc2cc(-c3cccc(OC)c3)nc3ccc(N)cc23)cc1	-6%	5.9µM*	0%	15µM*	?	-9%
CCN(CC)S(=O)(=O)c1ccc(N2CCN(C)CC2)c(NC(=O)Nc2ccc(C)cc2)c1	161%	?	-5%	9.3µM*	-13%	-9%
O=C(NNc1nc(-c2ccccc2)cs1)c1cccs1	8.9µM*	?	-2%	?	?	50%
COc1ccccc1C(=O)N1CCC(c2c[nH]c3ccccc23)(c2c[nH]c3ccccc23)CC1	.	.	18%	.	.	.
SMILES	AmpC no deterg	Pf growth 96h	AmpC inh detg	Pf growth 48h	HCV inh	AMA1-RON2 inh
NC(=O)C1(N2CCCCC2)CCN(C(=O)Nc2ccc(Cl)c(Cl)c2)CC1	.	.	-1%	.	.	.
CC(C)CCNC(=O)c1ccc(OC2CCN(S(=O)(=O)N(C)C)CC2)cc1	39%	-28%	2%	-24%	-26%	2%
CCc1nn(Cc2cccc(F)c2)c(=O)c2cc3cc(C)ccc3n12	.	.	4%	.	.	.
CCC(C)(C)NC(=O)c1ccc2c(c1)N(CC(=O)NC1CCCC1)C(=O)C(C)(C)O2	1%	6.6µM*	-2%	1%	8%	-16%
CC(C)c1ccc(OCCCCCN2CCOCC2)cc1	107%	34%	7%	-11%[0.00184 µM]	-23%	?
CCOC(=O)c1cnc2c(-c3ccc(Cl)cc3)c(C)nn2c1N	-31%	9.3µM*	0%	8%	18%	49%
O=C(c1ccc(CS(=O)(=O)c2c(Cl)cccc2Cl)o1)N1CCN(c2ccccc2)CC1	.	.	-11%	.	.	.
CCCCCCn1c(SCC(C)C)nc2c1c(=O)[nH]c(=O)n2C	-21%	?	-21%	?	?	12%
COc1cccc(NC(=O)Cn2c(=O)ccc3cc(S(=O)(=O)N4CCC(C)CC4)ccc32)c1	.	.	2%	.	.	.
CCOc1ccccc1NC(=O)C(=O)Nc1ccc2nc3n(c(=O)c2c1)CCCCC3	.	.	3%	.	.	.
CCN1CCN(Cc2ccc(NC(=O)c3ccc(C)c(NC(=O)C4=NN(c5ccccc5)C(=O)C4)c3)cc2C(F)(F)F)CC1	23%	0.52µM*	5%	0.41µM*	-17%	11%
O=C(COc1ccccc1-c1ccccc1)NCc1cccc(Cl)c1	-3%	13µM*	1%	?	?	1%
Cc1ccn2cc(-c3ccc(O)c(O)c3)nc2c1	-15%	?	-1%	-92%	-27%	2.5µM*
CC1=CS/C(=C(/C#N)C(=O)NCc2ccco2)N1c1ccccc1	-36%	-17%	?	.	5%	7%
CCN1C(=O)[C@H]2[C@@H](c3ccc(-c4cc(C(C)=O)cs4)cc3)N[C@@](Cc3ccccc3)(C(=O)OC)[C@H]2C1=O	-14%	.	.	.	-8%	0%
Cc1ccc(NC(=O)Nc2nc(-c3ccc(C)s3)cs2)cc1	-54%	15µM*	?	-11%	?	1%
Cc1ccccc1NCC(=O)Nc1cc(S(=O)(=O)N2CCCCC2)ccc1C	-33%	?	0%	?	-30%	3%
C/C(=N\NC(=O)c1cc2ccccc2cc1O)c1cc2ccccc2o1	16µM*	?	4%	?	?	143%
NNC(=O)c1[nH]c2ccccc2c1-c1ccccc1	6.3µM*	?	-10%	?	-4%	77%
O=S(=O)(c1ccccc1)c1cnc(-c2ccccc2)nc1N1CCCC1	-15%	-16%	5%	13%	?	17%
